Some test systems named below: SR leukemia; RPMI-8226 leukemia; OVCAR-8 ovarian; OVCAR-5 ovarian; OVCAR-4 ovarian; SK-OV-3 ovarian; IGROV1 ovarian; OVCAR-3 ovarian; HS 578T breast.
Test in all cases: NCI-60 one-dose screen, 48 h (100 = growth as untreated, 0 = no growth, -100 = all killed)
What all share (conditions): 10 µM unless noted

Several values for one entry are separate records, joined by “and”; a condition that tells them apart may be missing. Identical values can stand only once. This is part of a sample that, as a whole, favours compounds with a hit. Of some 83,000 tested, about 20% had one in any assay.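 48-hour exposure, single concentration, 96-well plates; percent growth endpoint where 0 means no net growth. Active: below 10.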 Activity calls are given as the source filed them.

In the case of `Brc1ccc(SSc2ccc(Br)cc2)cc1`, the growth was 57.8% (inactive) in the assay with SR leukemia; 35.6% (inactive) with RPMI-8226 leukemia; 83.9% (inactive) with OVCAR-8 ovarian; 90.8% (inactive) in the assay on OVCAR-5 ovarian; 91.2% (inactive) in the assay on OVCAR-4 ovarian; 110% (inactive) in the assay with SK-OV-3 ovarian. Also, the growth in the assay with IGROV1 ovarian was 29.3% (inactive); in the assay on OVCAR-3 ovarian, 85.4% (inactive); in the assay with HS 578T breast, 96.9% (inactive).

Regarding `Fc1ccc([I+]c2ccc(F)cc2)cc1`, the growth in the assay with SR leukemia is 38.6% (inactive); in the assay on RPMI-8226 leukemia it was 41.7% (inactive); in the assay on OVCAR-8 ovarian, 46.1% (inactive); with OVCAR-5 ovarian, 92.9% (inactive); in the assay on OVCAR-4 ovarian, 52.1% (inactive); in the assay on SK-OV-3 ovarian it was 68.4% (inactive). Moreover, the growth in the assay with IGROV1 ovarian was 62.4% (inactive); in the assay on OVCAR-3 ovarian, 64.9% (inactive); in the assay on HS 578T breast it was 86.2% (inactive).

For the compound `CCN(CCNS(C)(=O)=O)c1ccc(N)c(C)c1`, the growth in the assay with SR leukemia was 94.9% (inactive); with RPMI-8226 leukemia, 59.9% (inactive) and 110% (inactive); in the assay on OVCAR-8 ovarian it was 78.1% (inactive) and 97.5% (inactive); in the assay on OVCAR-5 ovarian, 115% (inactive) and 109% (inactive); in the assay with OVCAR-4 ovarian, 69.6% (inactive) and 102% (inactive); with SK-OV-3 ovarian it was 98.6% (inactive) and 96% (inactive). For the same compound, the growth in the assay on IGROV1 ovarian is 70.3% (inactive) and 68.9% (inactive); in the assay on OVCAR-3 ovarian it was 25.5% (inactive) and 77.8% (inactive); in the assay on HS 578T breast it was 115% (inactive) and 103% (inactive).

As to `COc1ccc(C(=O)CC(c2ccccc2)C(C#N)c2ccccc2)cc1` (stereo not drawn), the growth was 73.8% (inactive) with SR leukemia; 72.6% (inactive) with RPMI-8226 leukemia; 86% (inactive) in the assay with OVCAR-8 ovarian; 110% (inactive) with OVCAR-5 ovarian; 88.8% (inactive) in the assay with OVCAR-4 ovarian; 102% (inactive) in the assay on SK-OV-3 ovarian. The growth with IGROV1 ovarian was 102% (inactive); with OVCAR-3 ovarian, 82.4% (inactive); in the assay with HS 578T breast, 86.4% (inactive).

For the compound `NC(Cc1c[nH]c2ccccc12)C(=O)O` (stereo not drawn), the growth with SR leukemia is 53.3% (inactive) and 105% (inactive); with RPMI-8226 leukemia it was 86.6% (inactive) and 103% (inactive); in the assay with OVCAR-8 ovarian it was 58.3% (inactive) and 93.5% (inactive); with OVCAR-5 ovarian it was 91.7% (inactive) and 103% (inactive); with OVCAR-4 ovarian it was 108% (inactive) and 102% (inactive); in the assay on SK-OV-3 ovarian, 106% (inactive) and 105% (inactive). The growth in the assay on IGROV1 ovarian is 105% (inactive) and 120% (inactive); in the assay with OVCAR-3 ovarian, 120% (inactive) and 107% (inactive); in the assay on HS 578T breast it was 115% (inactive) and 95.3% (inactive).

Consider `O=C1CSC2=NCCN12`, for which the growth in the assay with SR leukemia is 98.3% (inactive) and 49.5% (inactive); in the assay with RPMI-8226 leukemia it was 101% (inactive) and 90.7% (inactive); in the assay on OVCAR-8 ovarian, 96.4% (inactive) and 107% (inactive); in the assay with OVCAR-5 ovarian, 116% (inactive) and 96.7% (inactive); in the assay on OVCAR-4 ovarian it was 93.9% (inactive) and 94.2% (inactive); in the assay with SK-OV-3 ovarian, 105% (inactive) and 124% (inactive). Also, the growth in the assay with IGROV1 ovarian was 106% (inactive) and 101% (inactive); with OVCAR-3 ovarian it was 102% (inactive) and 122% (inactive); with HS 578T breast it was 88.1% (inactive) and 92.9% (inactive).

`CN(C)c1ccc(/C=C\C(=O)c2ccccc2)cc1`: the growth was 3.11% (active) and 59.4% (inactive) and 24.9% (inactive) in the assay with SR leukemia; 72.7% (inactive) and 76.8% (inactive) and 69.6% (inactive) with RPMI-8226 leukemia; 102% (inactive) and 93.9% (inactive) and 92.6% (inactive) with OVCAR-8 ovarian; 106% (inactive) and 110% (inactive) and 99% (inactive) in the assay with OVCAR-5 ovarian; 105% (inactive) and 109% (inactive) and 104% (inactive) with OVCAR-4 ovarian; 92.3% (inactive) and 104% (inactive) with SK-OV-3 ovarian. Besides, the growth in the assay with IGROV1 ovarian is 80.5% (inactive) and 91.3% (inactive) and 80.3% (inactive); with OVCAR-3 ovarian, 81.4% (inactive) and 76.2% (inactive) and 78.5% (inactive); in the assay with HS 578T breast, 104% (inactive) and 99.6% (inactive) and 103% (inactive).

In the case of `CC[C@H](CC[C@@H](C)[C@H]1CC[C@H]2[C@@H]3CC=C4C[C@@H](O)CC[C@]4(C)[C@H]3CC[C@]12C)C(C)C`, the growth is 109% (inactive) and 101% (inactive) in the assay on SR leukemia; 114% (inactive) in the assay with RPMI-8226 leukemia; 98.9% (inactive) and 105% (inactive) with OVCAR-8 ovarian; 45.2% (inactive) and 103% (inactive) in the assay with OVCAR-5 ovarian; 97.6% (inactive) and 114% (inactive) in the assay with OVCAR-4 ovarian; 94.8% (inactive) and 104% (inactive) with SK-OV-3 ovarian. The growth was 111% (inactive) in the assay with IGROV1 ovarian; 112% (inactive) and 108% (inactive) in the assay on OVCAR-3 ovarian; 96.5% (inactive) and 103% (inactive) with HS 578T breast.

For the compound `Cc1ccc(S(=O)(=O)c2ccccc2)cc1`, the growth in the assay on SR leukemia was 34.7% (inactive); in the assay with RPMI-8226 leukemia, 49% (inactive); with OVCAR-8 ovarian it was 55.1% (inactive); in the assay on OVCAR-5 ovarian, 80.1% (inactive); in the assay with OVCAR-4 ovarian, 71.1% (inactive); in the assay with SK-OV-3 ovarian, 29.5% (inactive). Moreover, the growth in the assay on IGROV1 ovarian was 45.4% (inactive); in the assay with OVCAR-3 ovarian it was -38.9% (active); in the assay on HS 578T breast, 35.2% (inactive).

Regarding `O=C(Cc1ccccc1)c1ccc(O)c(Cl)c1`, the growth in the assay with SR leukemia was 10.2% (inactive); in the assay with RPMI-8226 leukemia, -6.77% (active); in the assay with OVCAR-8 ovarian, 43.4% (inactive); in the assay on OVCAR-5 ovarian, 65.6% (inactive); in the assay with OVCAR-4 ovarian it was 63.5% (inactive); in the assay on SK-OV-3 ovarian, 101% (inactive). Besides, the growth is 60.4% (inactive) in the assay with IGROV1 ovarian, 12.4% (inactive) in the assay on OVCAR-3 ovarian and 37.4% (inactive) in the assay on HS 578T breast.

Consider `ClCCOCCOc1ccc(C2CCCCC2)cc1`, for which the growth is 98.5% (inactive) in the assay on SR leukemia; 110% (inactive) in the assay with RPMI-8226 leukemia; 97.1% (inactive) with OVCAR-8 ovarian; 95.4% (inactive) in the assay with OVCAR-5 ovarian; 97.7% (inactive) in the assay on OVCAR-4 ovarian; 102% (inactive) with SK-OV-3 ovarian. In addition, the figures for the growth with IGROV1 ovarian, in the assay on OVCAR-3 ovarian and in the assay on HS 578T breast were 117% (inactive), 103% (inactive) and 101% (inactive), respectively.

Turning to `CN1CNC(=O)NC1`, the growth was 106% (inactive) and 79.6% (inactive) with SR leukemia; 113% (inactive) and 104% (inactive) in the assay with RPMI-8226 leukemia; 106% (inactive) and 98.6% (inactive) in the assay on OVCAR-8 ovarian; 112% (inactive) and 111% (inactive) in the assay on OVCAR-5 ovarian; 119% (inactive) and 112% (inactive) with OVCAR-4 ovarian; 112% (inactive) and 105% (inactive) in the assay with SK-OV-3 ovarian. The growth in the assay with IGROV1 ovarian was 137% (inactive) and 97.8% (inactive); with OVCAR-3 ovarian it was 112% (inactive) and 107% (inactive); in the assay with HS 578T breast, 109% (inactive) and 96.5% (inactive).

For the origin of these results see PubChem BioAssay (NCI).
